Results published in PubChem BioAssay (EPA / NIEHS).
The source made the active and inactive calls. The calls were made as follows: active = hit-call score of the fitted dose curve at least 0.9, where 1 is the maximum; inactive = score below 0.9.

What was measured:
[1] = ATG_CRE_CIS: Attagene CIS-FACTORIAL HepG2 Assay for human cAMP Responsive Element (CRE) binding protein 3 (AID 2282926); settings: HepG2 CRE cis-reporter, Attagene multiplexed mRNA; actives raise or lower the signal
Method in brief: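 Liver-derived HepG2, transfected with a CRE-containing reporter panel, exposed 24 h; transcript levels sized and quantified by capillary electrophoresis of labelled amplicons; signal changes either way referenced to vehicle.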

[2] = target: CCAAT/enhancer-binding protein beta (Homo sapiens) (UniProt P17676); assay: ATG_C_EBP_CIS: Attagene CIS-FACTORIAL HepG2 Assay for human CCAAT/Enhancer Binding Protein (C/EBP) beta (AID 2282927); settings: HepG2 Attagene cis-factorial transcription factor reporter; actives raise or lower the signal
Method in brief: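 Transiently transfected HepG2 (MRTU library, endogenous TF-driven promoters); 24 h dosing; total RNA → oligo(dT) RT → PCR → 6-FAM primer extension → HpaI digest → CE; fit bidirectionally vs DMSO.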

[3] = ATG_CMV_CIS: Attagene CIS-FACTORIAL HepG2 Assay for human CMV (Internal Marker) (AID 2282928); settings: HepG2 CMV promoter reporter, transcription factor profiling; actives raise or lower the signal;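 also: endpoint acts as a background internal control marker rather than a target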
Method in brief: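 Bidirectional fits against DMSO are applied to reporter mRNA, read by RT-PCR with capillary electrophoresis, from HepG2 cells exposed 24 h. The endpoint serves as an internal CMV background marker within the cis-factorial reporter panel.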

[4] = ATG_DR4_LXR_CIS: Attagene CIS-FACTORIAL HepG2 Assay for human Liver X Receptor (LXR), DR4 submotif (AID 2282929); settings: HepG2 Attagene DR4 cis-reporter, mRNA transcription; actives raise or lower the signal
Method in brief: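 Total RNA from 24 h-treated, MRTU-transfected HepG2 cells underwent reverse transcription, PCR, fluorescent primer extension and restriction digestion before capillary electrophoresis. Both increases and decreases in reporter signal were fitted against DMSO.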

[5] = target: Aryl hydrocarbon receptor (Homo sapiens) (UniProt P35869); assay: ATG_Ahr_CIS: Attagene CIS-FACTORIAL HepG2 Assay for human Aryl Hydrocarbon Receptor (Ahr) (AID 2282930); settings: HepG2 AhR cis-factorial reporter transcription; actives raise or lower the signal
Method in brief: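 Read-out: reporter mRNA quantified by RT-PCR with fluorescent primer extension and capillary electrophoresis. Human HepG2 liver cells carried transfected cis-promoter reporter units and were exposed to chemical for 24 h; gain or loss fitted relative to DMSO.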

[6] = ATG_AP_2_CIS: Attagene CIS-FACTORIAL HepG2 Assay for human Activator Protein 2 (AP-2) (AID 2282932); settings: HepG2 AP-2 cis-reporter, Attagene transcription factor profiling; actives raise or lower the signal
Method in brief: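 Liver-derived HepG2 line, cis-reporter system measuring endogenous factors; 24 h dosing; reporter mRNA detected by fluorescent RT-PCR and capillary electrophoresis.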

[7] = ATG_BRE_CIS: Attagene CIS-FACTORIAL HepG2 Assay for human Bone Morphogenetic Protein (BMP) Response Element (BRE) (AID 2282933); settings: HepG2 BMP response element reporter, Attagene transcription factor profiling; actives raise or lower the signal
Method in brief: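 Read-out: reporter mRNA induction quantified by RT-PCR and capillary electrophoresis after 24 h chemical exposure of transfected HepG2 cells. Endogenous factor activity on the BMP response element; gain or loss fitted against DMSO baseline.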

[8] = ATG_E_Box_CIS: Attagene CIS-FACTORIAL HepG2 Assay for human Enhancer Box (E-box) (AID 2282936); settings: HepG2 E-box cis-reporter transcription, actives raise or lower the signal
Method in brief: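 In this cell-based setup, HepG2 cells bearing transfected promoter-driven reporter units were exposed to chemicals for 24 h; reporter transcripts were amplified, 6-FAM-labelled, cut with HpaI and sized by capillary electrophoresis.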

[9] = ATG_M_61_CIS: Attagene CIS-FACTORIAL HepG2 Assay for M61 Transcription Factor (Internal Marker) (AID 2282937); settings: HepG2 Attagene CIS-FACTORIAL M61 internal marker reporter; actives raise or lower the signal
Method in brief: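 Transfect HepG2 with MRTUs; dose 24 h; isolate RNA; reverse-transcribe with DNase I treatment; PCR-amplify, FAM-label and cut with HpaI for 2 h at 37 C; resolve by CE. Bidirectional fitting against DMSO.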

[10] = ATG_EGR_CIS: Attagene CIS-FACTORIAL HepG2 Assay for human Early Growth Response 1 (EGR1) (AID 2282938); settings: HepG2 Attagene CIS-FACTORIAL EGR reporter mRNA; actives raise or lower the signal
Method in brief: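 After a 24 h treatment of transiently transfected HepG2 cells, total RNA was reverse-transcribed and reporter sequences PCR-amplified, labelled and run on capillary electrophoresis. Reporters sit under cis-regulatory promoters sensing endogenous factors.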

[11] = ATG_M_19_CIS: Attagene CIS-FACTORIAL HepG2 Assay for M19 Transcription Factor (Internal Marker) (AID 2282939); settings: HepG2 Attagene CIS-FACTORIAL M19 internal marker reporter; actives raise or lower the signal
Method in brief: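 Readout: fluorescent reporter-transcript fragments by capillary electrophoresis after RT-PCR. Human HepG2 liver cells carried transfected MRTU constructs reporting endogenous transcription-factor activity; exposure 24 h. Gain or loss of signal fitted relative to DMSO.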

[12] = ATG_ERE_CIS: Attagene CIS-FACTORIAL HepG2 Assay for Estrogen Response Element (ERE) (AID 2282940); settings: HepG2 ERE cis-reporter, Attagene RNA transcript; actives raise or lower the signal
Method in brief: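 Readout: reporter mRNA induction by RT-PCR, FAM-labelled primer extension, HpaI digestion and capillary electrophoresis, 24 h after dosing transfected HepG2 cells. Endogenous transcription factors act on cis-element-regulated reporters. Gain or loss fitted against DMSO.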

[13] = ATG_Ets_CIS: Attagene CIS-FACTORIAL HepG2 Assay for human Erythroblast Transformation Specific (ETS) (AID 2282941); settings: HepG2 ETS cis-reporter transcription, actives raise or lower the signal
Method in brief: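 Endogenous transcription factor activity read as reporter mRNA via RT-PCR and capillary electrophoresis, with gain or loss fitted bidirectionally against DMSO. Human HepG2 liver cells, transiently transfected CIS reporter constructs, 24 h exposure.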

[14] = target: Hepatocyte nuclear factor 3-beta (Homo sapiens) (UniProt Q9Y261); assay: ATG_FoxA2_CIS: Attagene CIS-FACTORIAL HepG2 Assay for human Forkhead box A2 (FOXA2) (AID 2282942); settings: HepG2 cis-reporter transcription factor activity, 24 h; actives raise or lower the signal
Method in brief: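 24 h dosing of HepG2 bearing cis-reporter constructs; mRNA readout by RT-PCR/CE fluorescence; bidirectional fit, DMSO baseline.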

[15] = ATG_GATA_CIS: Attagene CIS-FACTORIAL HepG2 Assay for human GATA Binding Protein (AID 2282944); settings: HepG2 GATA cis-element reporter, Attagene multiplex mRNA; actives raise or lower the signal
Method in brief: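 Read-out: fluorescent reporter mRNA fragments resolved by capillary electrophoresis after RT-PCR. Human liver HepG2 cells carried transiently transfected cis-regulated reporter constructs; chemicals incubated 24 h; gain or loss of signal fitted relative to DMSO.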

[16] = ATG_GLI_CIS: Attagene CIS-FACTORIAL HepG2 Assay for human Zinc Finger Protein GLI1 (AID 2282945); settings: HepG2, Attagene cis-factorial reporter mRNA, GLI element; actives raise or lower the signal
Method in brief: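 Transiently transfected HepG2 cells report endogenous transcription factor activity via cis-element-driven reporter units. After 24 h compound exposure, reporter mRNA was measured by RT-PCR with capillary electrophoresis; bidirectional fitting against DMSO baseline.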

[17] = ATG_AP_1_CIS: Attagene CIS-FACTORIAL HepG2 Assay for human Activator Protein 1 (AP-1) (AID 2282931); settings: HepG2 Attagene cis-factorial AP-1 reporter mRNA; actives raise or lower the signal
Method in brief: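 HepG2, transient cis-reporter transfection; 24 h; readout RT-PCR/CE fluorescence; DMSO baseline, gain and loss fitted.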

[18] = target: Transcription factor E2F1 (Homo sapiens) (UniProt Q01094); assay: ATG_E2F_CIS: Attagene CIS-FACTORIAL HepG2 Assay for human E2F Transcription Factor 1 (AID 2282935); settings: HepG2 Attagene cis-reporter, E2F reporter RNA transcripts; actives raise or lower the signal
Method in brief: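 Liver-derived HepG2 cells expressing transfected promoter-driven reporter units received test chemical for 24 hours. Signal gains or losses were fitted bidirectionally against DMSO.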

[19] = ATG_FoxO_CIS: Attagene CIS-FACTORIAL HepG2 Assay for human Forkhead box O (FoxO) (AID 2282943); settings: HepG2 Attagene cis-reporter, FoxO element, mRNA; actives raise or lower the signal
Method in brief: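 Read-out: fluorescence of 6-FAM-labelled reporter cDNA fragments resolved by capillary electrophoresis. Transiently transfected HepG2 cells were dosed for 24 h; activity fitted in both directions relative to DMSO controls.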

Chain of Aryl hydrocarbon receptor (Homo sapiens) (P35869 whole entry, looked up): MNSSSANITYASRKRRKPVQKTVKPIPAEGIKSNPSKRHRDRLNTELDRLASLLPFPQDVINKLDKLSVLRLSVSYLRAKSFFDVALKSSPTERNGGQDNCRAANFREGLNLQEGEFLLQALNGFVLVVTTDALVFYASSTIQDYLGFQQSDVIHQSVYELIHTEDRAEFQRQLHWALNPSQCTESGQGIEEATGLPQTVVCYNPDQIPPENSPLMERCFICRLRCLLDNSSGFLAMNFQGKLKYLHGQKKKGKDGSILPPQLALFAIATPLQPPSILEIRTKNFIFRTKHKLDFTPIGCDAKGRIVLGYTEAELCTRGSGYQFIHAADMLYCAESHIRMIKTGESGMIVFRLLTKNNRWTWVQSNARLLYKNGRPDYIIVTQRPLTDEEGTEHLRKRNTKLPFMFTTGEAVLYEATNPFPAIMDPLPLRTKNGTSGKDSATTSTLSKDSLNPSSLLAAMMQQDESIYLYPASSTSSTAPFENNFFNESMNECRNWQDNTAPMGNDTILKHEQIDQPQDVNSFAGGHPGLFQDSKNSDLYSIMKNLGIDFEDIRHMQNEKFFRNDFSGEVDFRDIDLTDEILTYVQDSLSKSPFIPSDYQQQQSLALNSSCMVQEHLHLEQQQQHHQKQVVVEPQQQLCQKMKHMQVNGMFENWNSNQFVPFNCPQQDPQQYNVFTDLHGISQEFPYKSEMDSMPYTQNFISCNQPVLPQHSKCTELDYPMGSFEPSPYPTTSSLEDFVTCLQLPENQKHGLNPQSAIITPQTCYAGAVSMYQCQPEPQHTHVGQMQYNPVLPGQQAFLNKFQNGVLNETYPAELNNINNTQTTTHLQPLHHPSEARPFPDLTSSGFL
Chain of Hepatocyte nuclear factor 3-beta (Homo sapiens) (Q9Y261 whole entry, looked up): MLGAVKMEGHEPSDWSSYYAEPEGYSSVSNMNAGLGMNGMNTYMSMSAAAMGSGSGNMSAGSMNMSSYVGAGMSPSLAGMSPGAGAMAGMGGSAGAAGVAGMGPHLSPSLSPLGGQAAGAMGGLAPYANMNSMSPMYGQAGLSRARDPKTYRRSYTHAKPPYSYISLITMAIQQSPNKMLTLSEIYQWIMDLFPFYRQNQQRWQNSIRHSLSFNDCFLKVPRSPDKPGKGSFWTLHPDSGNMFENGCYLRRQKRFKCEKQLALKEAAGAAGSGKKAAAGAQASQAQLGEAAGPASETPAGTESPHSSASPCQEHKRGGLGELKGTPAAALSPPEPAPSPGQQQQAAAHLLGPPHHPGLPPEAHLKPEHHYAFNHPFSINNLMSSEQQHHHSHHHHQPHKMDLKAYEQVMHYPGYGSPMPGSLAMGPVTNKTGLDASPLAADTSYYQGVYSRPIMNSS
Chain of CCAAT/enhancer-binding protein beta (Homo sapiens) (P17676 whole entry, looked up): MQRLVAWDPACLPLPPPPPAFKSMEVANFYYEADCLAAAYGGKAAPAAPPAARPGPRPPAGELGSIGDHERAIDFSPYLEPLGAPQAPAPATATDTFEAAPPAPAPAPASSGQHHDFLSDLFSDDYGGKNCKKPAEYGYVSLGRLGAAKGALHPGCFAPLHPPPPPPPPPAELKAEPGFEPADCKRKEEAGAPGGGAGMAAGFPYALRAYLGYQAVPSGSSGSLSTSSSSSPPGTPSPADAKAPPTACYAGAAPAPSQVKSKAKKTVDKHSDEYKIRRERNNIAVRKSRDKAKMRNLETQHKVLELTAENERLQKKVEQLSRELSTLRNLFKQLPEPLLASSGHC
Chain of Transcription factor E2F1 (Homo sapiens) (Q01094 whole entry, looked up): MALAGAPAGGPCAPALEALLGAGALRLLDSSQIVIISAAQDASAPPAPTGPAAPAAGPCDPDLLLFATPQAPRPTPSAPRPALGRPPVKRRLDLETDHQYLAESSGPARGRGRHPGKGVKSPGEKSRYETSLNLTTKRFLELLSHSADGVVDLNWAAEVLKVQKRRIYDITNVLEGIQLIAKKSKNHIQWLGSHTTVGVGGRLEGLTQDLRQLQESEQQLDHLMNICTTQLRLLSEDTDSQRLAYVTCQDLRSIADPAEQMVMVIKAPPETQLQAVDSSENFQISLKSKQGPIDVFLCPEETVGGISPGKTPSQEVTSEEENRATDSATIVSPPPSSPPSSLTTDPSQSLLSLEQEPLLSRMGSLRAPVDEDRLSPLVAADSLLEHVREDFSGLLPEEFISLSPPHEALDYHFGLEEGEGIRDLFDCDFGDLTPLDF

## O=C(O)CCCCCCCCCCC(=O)O
[1]
  outcome: inactive
[2]
  outcome: inactive
[3]
  outcome: inactive
[4]
  outcome: inactive
[5]
  outcome: inactive
[6]
  outcome: inactive
[7]
  outcome: inactive
[8]
  outcome: inactive
[9]
  outcome: inactive
[10]
  outcome: inactive
[11]
  outcome: inactive
[12]
  outcome: inactive
[13]
  outcome: inactive
[14]
  outcome: inactive
[15]
  outcome: inactive
[16]
  outcome: inactive

## O=C(O)Cc1cccc2ccccc12
[1]
  outcome: inactive
[2]
  outcome: inactive
[3]
  outcome: inactive
[4]
  outcome: inactive
[5]
  outcome: inactive
[17]
  outcome: inactive
[7]
  outcome: inactive
[18]
  outcome: inactive
[8]
  outcome: inactive
[9]
  outcome: inactive
[10]
  outcome: inactive
[11]
  outcome: inactive
[13]
  outcome: inactive
[19]
  outcome: inactive
[15]
  outcome: inactive
[16]
  outcome: inactive

## Nc1cc(N)cc(C(=O)O)c1
[1]
  outcome: inactive
[2]
  outcome: inactive
[3]
  outcome: inactive
[4]
  outcome: inactive
[5]
  outcome: inactive
[6]
  outcome: inactive
[7]
  outcome: inactive
[18]
  outcome: inactive
[8]
  outcome: inactive
[9]
  outcome: inactive
[10]
  outcome: inactive
[11]
  outcome: inactive
[12]
  outcome: inactive
[13]
  outcome: inactive
[14]
  outcome: inactive
[19]
  outcome: inactive
[15]
  outcome: inactive
[16]
  outcome: inactive

## Cc1ccc(C(C)C)cc1O
[1]
  outcome: inactive
[2]
  outcome: inactive
[3]
  outcome: inactive
[4]
  outcome: inactive
[5]
  outcome: inactive
[17]
  outcome: inactive
[7]
  outcome: inactive
[18]
  outcome: inactive
[8]
  outcome: inactive
[9]
  outcome: inactive
[13]
  outcome: inactive
[14]
  outcome: inactive
[19]
  outcome: inactive
[15]
  outcome: inactive
[16]
  outcome: inactive

## CCCCC/C=C/C=C/C=O
[1]
  outcome: inactive
[2]
  outcome: inactive
[3]
  outcome: inactive
[4]
  AC50: 167 µM (active)
[5]
  outcome: inactive
[7]
  outcome: inactive
[18]
  outcome: inactive
[8]
  outcome: inactive
[9]
  outcome: inactive
[10]
  outcome: inactive
[11]
  outcome: inactive
[13]
  outcome: inactive
[14]
  outcome: inactive
[19]
  outcome: inactive
[15]
  outcome: inactive
[16]
  outcome: inactive

## CCc1c(C)cc(N)c(CC)c1N
[1]
  outcome: inactive
[2]
  outcome: inactive
[3]
  outcome: inactive
[4]
  outcome: inactive
[5]
  AC50: 79.3 µM (active)
[6]
  outcome: inactive
[7]
  outcome: inactive
[18]
  outcome: inactive
[8]
  outcome: inactive
[9]
  outcome: inactive
[10]
  outcome: inactive
[11]
  outcome: inactive
[12]
  outcome: inactive
[13]
  outcome: inactive
[14]
  outcome: inactive
[19]
  outcome: inactive
[15]
  outcome: inactive
[16]
  outcome: inactive

## O=C1NC(=O)c2ccccc21
[1]
  outcome: inactive
[2]
  outcome: inactive
[3]
  outcome: inactive
[4]
  outcome: inactive
[5]
  outcome: inactive
[18]
  outcome: inactive
[8]
  outcome: inactive
[9]
  outcome: inactive
[13]
  outcome: inactive
[19]
  outcome: inactive
[15]
  outcome: inactive
[16]
  outcome: inactive
